Activity calls are given as the source filed them. How the source made its calls: active means hit-call score of the fitted dose curve at least 0.9, where 1 is the maximum; inactive means score below 0.9.
Legend:
[1] = APR_HepG2_StressKinase_1hr: Apredica 1-hour HepG2 Assay for Stress Kinase (AID 2282906); conditions: HepG2 stress kinase (phospho-c-Jun) imaging, actives raise or lower the signal
Outline: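 High-content imaging of phospho-c-Jun immunostaining (with Hoechst nuclear identification) after a 1 h exposure of HepG2 cells to 10 concentrations from 0.39 to 200 uM, final DMSO 0.5%. Fitted bidirectionally against DMSO.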

[2] = APR_HepG2_NuclearSize_24hr: Apredica 24-hour HepG2 Assay for Nuclear Size (AID 2282907); conditions: high-content imaging, actives raise or lower the signal
Outline: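 Nuclear size from Hoechst 33342-stained, formaldehyde-fixed HepG2 nuclei imaged by high-content microscopy, after 24 h dosing at ten concentrations from 0.39 to 200 uM in 0.5% DMSO; gain or loss relative to DMSO baseline.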

[3] = APR_HepG2_CellLoss_24hr: Apredica 24-hour HepG2 Assay for Cell Loss (AID 2282908); conditions: high-content imaging
Outline: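 Nuclei stained with Hoechst 33342 after formaldehyde fixation (3.7%) were imaged at 20x to count cells. Exposure lasted 24 hr, at ten concentrations from 0.39 to 200 uM in duplicate, with 0.5% v/v DMSO. Fit bidirectional, relative to DMSO.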

[4] = APR_HepG2_MicrotubuleCSK_24hr: Apredica 24-hour HepG2 Assay for Microtubule CSK Stabilty (AID 2282909); conditions: HepG2 microtubule cytoskeleton imaging, actives raise or lower the signal
Outline: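 Fixed HepG2 cells were stained for alpha-tubulin and imaged after 24 hr exposure to ten concentrations spanning 0.39–200 uM in 0.5% DMSO. Signal change was fitted in both directions relative to DMSO; taxol was the positive control.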

[5] = APR_HepG2_MitoticArrest_24hr: Apredica 24-hour HepG2 Assay for Mitotic Arrest (AID 2282910); conditions: high-content imaging, actives raise or lower the signal
Outline: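 Treatment lasted 24 hr in the human HepG2 line at 0.39–200 uM, solvent held at 0.5% DMSO. Fixed cells were stained with Hoechst 33342 and anti-phospho-histone H3, imaged at 20x, and analysed by gain- or loss-of-signal fitting against DMSO.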

[6] = APR_HepG2_MitoMembPot_24hr: Apredica 24-hour HepG2 Assay for Mitochondrial Membrane Potential (AID 2282911); conditions: imaging, actives raise or lower the signal
Outline: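 Cells are dosed for 24 hr across 0.39 to 200 uM with solvent held at 0.5% DMSO. They are then stained with 250 nM MitoTracker Red CMXRos for 30 min, fixed in 3.7% formaldehyde and imaged.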

[7] = APR_HepG2_MitoMass_24hr: Apredica 24-hour HepG2 Assay for Mitochondrial Mass (AID 2282912); conditions: high-content imaging, actives raise or lower the signal
Outline: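 Endpoint is MitoTracker Red CMXRos (250 nM, 30 min, pre-fixation) intensity from 20x high-content imaging, nuclei located by Hoechst. Human HepG2 cells received ten concentrations from 0.39 to 200 uM in 0.5% DMSO for 24 hr, duplicate wells. Bidirectional fit relative to DMSO.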

[8] = APR_HepG2_p53Act_24hr: Apredica 24-hour HepG2 Assay for p53 Activation (AID 2282913); conditions: high-content imaging, actives raise or lower the signal;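 further: p53 protein immunofluorescence averaged per cell in HepG2 with Hoechst nuclei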
Outline: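 Human HepG2 liver cells; 24 hr cpd treatment, 0.39–200 uM, 0.5% DMSO final. Fixed in 3.7% formaldehyde, permeabilized with 0.5% Triton X-100, stained with anti-p53/Cy5 plus Hoechst 33342. Six images per well at 20x; gain or loss vs DMSO.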

[9] = APR_HepG2_CellCycleArrest_72hr: Apredica 72-hour HepG2 Assay for Cell Cycle Arrest (AID 2282914); conditions: high-content imaging, actives raise or lower the signal
Outline: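 Read-out is Hoechst-stained nuclear DNA content measured by automated fluorescence imaging (20x, six images per well), fitted in both directions relative to DMSO. Human HepG2 liver cells received 0.39–200 uM compound for 72 hr at 0.5% v/v DMSO.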

[10] = APR_HepG2_CellLoss_72hr: Apredica 72-hour HepG2 Assay for Cell Loss (AID 2282915); conditions: high-content imaging
Outline: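 HepG2 cells were exposed for 72 hr to compounds at 0.39–200 uM (ten concentrations, duplicate) in 0.5% v/v final DMSO. Nuclei were stained with Hoechst 33342 after 3.7% formaldehyde fixation, imaged at 20x, and counted; fits bidirectional versus DMSO.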

[11] = APR_HepG2_P-H2AX_72hr: Apredica 72-hour HepG2 Assay for H2AX Phosphorylation (AID 2282916); conditions: imaging, actives raise or lower the signal;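 further: phospho-histone H2A.x immunostain intensity per cell marking DNA damage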
Outline: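 Phospho-histone H2A.x immunofluorescence, multiplexed with Hoechst and c-Jun, quantified by high-content imaging. Compounds applied to HepG2 for 72 h across ten concentrations (0.39–200 uM, 0.5% DMSO), in duplicate; DMSO baseline.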

[12] = APR_HepG2_MitoMembPot_72hr: Apredica 72-hour HepG2 Assay for Mitochondrial Membrane Potential (AID 2282917); conditions: imaging, actives raise or lower the signal
Outline: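 HepG2 cells exposed 72 h to compounds at 0.39–200 uM (0.5% v/v DMSO, duplicates); MitoTracker Red CMXRos 250 nM loaded 30 min before 3.7% formaldehyde fixation, imaged by HCS fluorescence. Bidirectional fit versus DMSO.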

[13] = APR_HepG2_MitoticArrest_72hr: Apredica 72-hour HepG2 Assay for Mitotic Arrest (AID 2282918); conditions: high-content imaging, actives raise or lower the signal
Outline: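 Read-out is phospho-histone H3 immunofluorescence with Hoechst nuclear segmentation, imaged at 20x. Human HepG2 liver cells received ten concentrations (0.39–200 uM, final DMSO 0.5% v/v) for 72 hr before fixation. Gain or loss of signal was fitted relative to DMSO.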

[14] = APR_HepG2_MicrotubuleCSK_72hr: Apredica 72-hour HepG2 Assay for Microtubule CSK Stabilty (AID 2282919); conditions: HepG2 microtubule cytoskeleton, high-content imaging, actives raise or lower the signal
Outline: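 Ten-point dosing (0.39–200 uM, 0.5% DMSO) of HepG2 for 72 hr, with taxol as the cytoskeletal positive control. The cells were formaldehyde-fixed and then stained with alpha-tubulin/Cy5 and Hoechst. Imaging at 20x used a −2 um Z offset for tubulin.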

[15] = APR_HepG2_P-H2AX_24hr: Apredica 24-hour HepG2 Assay for H2AX Phosphorylation (AID 2282920); conditions: high-content imaging, actives raise or lower the signal
Outline: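 HepG2, 24 hr, cpd 0.39–200 uM (10 conc, duplicate), DMSO 0.5% v/v final. Fix 3.7% formaldehyde, Triton X-100 permeabilize, anti-phospho-H2A.x 1:200 + Hoechst 2 ug/mL. Imaged, bidirectional fit vs DMSO.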

[16] = APR_HepG2_StressKinase_72hr: Apredica 72-hour HepG2 Assay for Stress Kinase (AID 2282921); conditions: HepG2 stress kinase (phospho-c-Jun) imaging, actives raise or lower the signal
Outline: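 Stress kinase signal is phospho-c-Jun immunofluorescence (1:500 primary, Cy3 secondary) in fixed, permeabilized human HepG2 cells imaged at 20x. Exposure lasted 72 hr over ten concentrations from 0.39 to 200 uM, 0.5% DMSO, in duplicate. Bidirectional fit versus DMSO.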

[17] = APR_HepG2_StressKinase_24hr: Apredica 24-hour HepG2 Assay for Stress Kinase (AID 2282922); conditions: HepG2 stress kinase (phospho-c-Jun) imaging, actives raise or lower the signal
Outline: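 After 24 hr compound treatment (up to 200 uM, final DMSO 0.5% v/v), HepG2 cells are fixed and multiplex-labeled; phospho-c-Jun intensity is captured by high-content fluorescence imaging and analyzed relative to DMSO.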

[18] = APR_HepG2_p53Act_72hr: Apredica 72-hour HepG2 Assay for p53 Activation (AID 2282923); conditions: high-content imaging, actives raise or lower the signal;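 further: average cellular p53 protein immunofluorescence intensity in HepG2 cells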
Outline: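 After 72 h with compound (ten points, 0.39 to 200 uM, final DMSO 0.5% v/v), fixed HepG2 cells were labelled with sheep anti-p53 and Hoechst 33342 and imaged; gain or loss versus DMSO scored.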

[19] = APR_HepG2_MitoMass_72hr: Apredica 72-hour HepG2 Assay for Mitochondrial Mass (AID 2282924); conditions: high-content imaging, actives raise or lower the signal;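 further: MitoTracker Red CMXRos stain intensity per cell imaged as mitochondrial mass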
Outline: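 Steps: treat HepG2 72 hr (0.39–200 uM, duplicate wells); load MitoTracker Red CMXRos, 250 nM, 30 min; fix with 3.7% formaldehyde, permeabilise with 0.5% Triton X-100; capture images, nuclei via Hoechst 33342; fit bidirectionally against DMSO.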

[20] = APR_HepG2_NuclearSize_72hr: Apredica 72-hour HepG2 Assay for Nuclear Size (AID 2282925); conditions: high-content imaging, actives raise or lower the signal
Outline: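 Compounds (0.39–200 uM, final DMSO 0.5%) were applied to HepG2 for 72 hr. Cells were then formaldehyde-fixed, permeabilized and labelled with Hoechst 33342. Nuclear diameter was quantified from six images per well.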

Measured: AC50

CCCOC(=O)c1ccc(C(=O)OCCC)nc1
inactive: all assays above

CCC(C)OC(=O)N1CCCCC1CCO (stereo not drawn)
not listed: [15]
inactive: all other assays above

CCOC(=O)[C@H](C)Oc1ccc(Oc2nc3ccc(Cl)cc3o2)cc1
active: [6] 96.7 µM | [10] 117 µM
not listed: [8]
inactive: all other assays above

From PubChem BioAssay (EPA / NIEHS)
